Experimental data: PubChem BioAssay (Tox21)
Inconclusive results are not listed. Active and inactive are the calls of the source. Unless noted, the call rests on the fitted dose curve; in most records, active means well fitted curve in the direction sought with a large enough effect in the repeat runs; inconclusive means weak or mixed curves; inactive means no such curve, though single readings can be large; an effect the other way counts as inactive or inconclusive.

Columns and labels:
[1] = qHTS assay for small molecule agonists of the p53 signaling pathway (AID 651631; calls by dose curve; further: nearly all actives have a fitted effect of over 15% in size; further: potency means the concentration at half of the fitted maximal effect)
How it was run: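 Beta-lactamase reporter activity under p53 response elements was quantified in HCT-116 cells by FRET fluorescence, following 16 h incubation with test compounds at 37 °C and 2 h substrate development at room temperature.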

[2] = qHTS assay for small molecule agonists of the p53 signaling pathway - cell viability (AID 651633; calls by dose curve;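 further: p53RE-bla HCT reporter cells with a stable beta-lactamase p53 reporter; series mostly up to about 83 µM; nearly all actives have a fitted effect of over 30% in size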)
How it was run: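 p53RE-bla cells, seeded at 4,000 per well and rested 5 h at 37 C/5% CO2, received compounds in DMSO for 16 h at 37 C. CellTiter-Glo was then added, and luminescence was read after 30 min at room temperature to gauge cytotoxicity.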

[3] = qHTS assay for small molecules that induce genotoxicity in human embryonic kidney cells expressing luciferase-tagged ATAD5 - cell viability (AID 651634; calls by dose curve; further: nearly all actives have a fitted effect of over 25% in size)
How it was run: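 After 15.5 hr incubation with compound at 37C, 5% CO2, HEK293T ATAD5-luciferase cells received CellTiter-Fluor reagent; fluorescence intensity was quantified following 30 min at 37C.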

[4] = qHTS assay for small molecule disruptors of the mitochondrial membrane potential - cell viability (AID 720634; calls by dose curve;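 further: human HepG2 liver cancer cells; series mostly up to about 83 µM; nearly all actives have a fitted effect of over 20% in size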)
How it was run: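 ATP-based luminescent viability readout (CellTiter-Glo, 30 min, room temperature) in HepG2 cells multiplexed with the m-MPI membrane potential dye; compound exposure lasted 1 hr at 37 C.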

[5] = qHTS assay to test for compound auto fluorescence at 590 nm (red) in HepG2 cells (AID 720674)
How it was run: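 Rose Bengal sodium served as the red fluorophore standard. HepG2 monolayers (overnight attachment, MEM with 10% FBS) were exposed to test compounds for 1 hr at 37 C and read at Ex 540/Em 590 nm.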

[6] = qHTS assay to test for compound auto fluorescence at 535 nm (green) in HepG2 cells (AID 720675)
[7] = qHTS assay to test for compound auto fluorescence at 460 nm (blue) in HEK293 cells (AID 720678)
How it was run: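 HEK293 cells (2,000/well, medium with 10% dialyzed FBS) attached 4-5 hr, then exposed to compound overnight at 37C, 5% CO2. Blue fluorescence read at 405/460 nm, with triamterene as reference fluorophore.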

[8] = qHTS assay to test for compound auto fluorescence at 590 nm (red) in HEK293 cells (AID 720679)
How it was run: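 HEK293 cells (2,000/well, 10% dialyzed FBS) attached 4-5 hr, then dosed with compound or DMSO and incubated overnight at 37C, 5% CO2. Red fluorescence read at 540/590 nm, Rose Bengal sodium as reference fluorophore.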

[9] = qHTS assay to test for compound auto fluorescence at 535 nm (green) in HEK293 cells (AID 720680)
[10] = qHTS assay to test for compound auto fluorescence at 460 nm (blue) in HEK293 cell free culture (AID 720681)
How it was run: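 Test compounds were pinned into cell-free culture medium (DMEM with 10% FBS) and fluorescence was read directly at Ex/Em 405/460 nm. Signals were expressed as fluorescence equivalents of triamterene, with DMSO vehicle as control.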

[11] = qHTS assay to test for compound auto fluorescence at 535 nm (green) in HEK293 cell free culture (AID 720682)
How it was run: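 Each library compound, or DMSO control, is added by pintool to medium alone, comprising DMEM and 10% FBS. Emission at 535 nm following 485 nm excitation is quantified against fluorescein.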

[12] = qHTS assay to test for compound auto fluorescence at 590 nm (red) in HEK293 cell free culture (AID 720683)
How it was run: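 Tox21 10K library compounds were pinned into cell-free DMEM with 10% FBS and fluorescence was read at excitation 540 nm. Activity is expressed as Rose Bengal sodium equivalency.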

[13] = qHTS assay to test for compound auto fluorescence at 590 nm (red) in HepG2 cell free culture (AID 720684)
How it was run: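 Ex 540 / Em 590 nm read of compound in cell-free MEM (10% FBS). Rose Bengal sodium reference.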

[14] = qHTS assay to test for compound auto fluorescence at 460 nm (blue) in HepG2 cell free culture (AID 720685)
How it was run: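 Cell-free plates of MEM plus 10% FBS received 23 nL compound or DMSO vehicle; blue-channel (405/460 nm) intensity scored against triamterene as reference fluorophore.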

[15] = qHTS assay to test for compound auto fluorescence at 535 nm (green) in HepG2 cell free culture (AID 720686)
[16] = qHTS assay to test for compound auto fluorescence at 460 nm (blue) in HepG2 cells (AID 720687)
How it was run: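 Cells (2,000/well in MEM with 10% FBS) attached overnight at 37 C, then were exposed to compound or DMSO for 1 hr at 37 C, 5% CO2. Fluorescence read at Ex/Em 405/460 nm, expressed as triamterene-equivalent signal.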

[17] = molecular target: Glucocorticoid receptor (Homo sapiens) (UniProt P04150); assay: qHTS assay to identify small molecule antagonists of the glucocorticoid receptor (GR) signaling pathway (AID 720692; active means well fitted inhibition curve with a large enough effect in the signal ratio in the repeat runs, not every such curve was filed as active; the % refers to the signal ratio)
Glucocorticoid receptor (Homo sapiens), sequence (P04150 whole entry, looked up): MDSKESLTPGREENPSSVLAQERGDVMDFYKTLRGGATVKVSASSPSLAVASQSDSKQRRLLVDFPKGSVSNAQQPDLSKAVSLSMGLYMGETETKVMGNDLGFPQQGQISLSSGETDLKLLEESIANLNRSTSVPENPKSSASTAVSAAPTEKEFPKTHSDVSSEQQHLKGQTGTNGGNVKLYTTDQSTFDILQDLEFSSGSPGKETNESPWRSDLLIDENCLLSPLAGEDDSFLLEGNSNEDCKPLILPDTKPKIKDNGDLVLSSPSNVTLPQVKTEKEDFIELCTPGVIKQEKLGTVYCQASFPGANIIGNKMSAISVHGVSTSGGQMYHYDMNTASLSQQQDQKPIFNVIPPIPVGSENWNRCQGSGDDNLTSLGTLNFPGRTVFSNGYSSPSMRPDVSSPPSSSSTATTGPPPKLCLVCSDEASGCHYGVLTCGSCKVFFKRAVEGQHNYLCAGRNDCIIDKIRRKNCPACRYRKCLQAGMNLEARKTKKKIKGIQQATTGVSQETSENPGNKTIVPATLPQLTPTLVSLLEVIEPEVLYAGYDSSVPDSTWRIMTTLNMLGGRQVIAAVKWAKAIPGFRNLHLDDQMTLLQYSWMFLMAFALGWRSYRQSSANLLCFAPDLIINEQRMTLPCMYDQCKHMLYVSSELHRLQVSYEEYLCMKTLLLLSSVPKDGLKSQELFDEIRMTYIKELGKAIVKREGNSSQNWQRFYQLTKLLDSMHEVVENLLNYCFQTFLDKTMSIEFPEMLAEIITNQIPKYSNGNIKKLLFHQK
How it was run: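 Quantitative HTS in antagonist format: HeLa cells expressing endogenous GR and a stably integrated GRE-bla reporter, stimulated with 5 nM dexamethasone (final) alongside test compounds for 18 h.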

[18] = qHTS assay for small molecule disruptors of the mitochondrial membrane potential (AID 720635); further: potency means the concentration at half of the fitted maximal effect
How it was run: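 HepG2 cells (2,000/well) attached overnight at 37C, then took compound for 1 hr at 37C, 5% CO2. Mito-MPS dye was added for 30 min; fluorescence was read at 490/535 nm (monomers) and 540/590 nm (aggregates).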

[19] = molecular target: Glucocorticoid receptor (Homo sapiens) (UniProt P04150); assay: qHTS assay to identify small molecule agonists of the glucocorticoid receptor (GR) signaling pathway (AID 720691; active means well fitted activation curve with a large enough effect in the signal ratio in the repeat runs, not every such curve was filed as active; the % refers to the signal ratio)
How it was run: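 Cells: GR-bla HeLa, endogenous GR with stably integrated GRE-beta-lactamase reporter. Treatment 18 h, 37 C, compounds delivered in DMSO. Detection via LiveBLAzer B/G FRET substrate, 2 h RT, fluorescence intensity.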
On the % scale 0 is the no-effect control and ±100 the full control effect.

CCNc1nc(NC(C)C)nc(OC)n1
inactive: Potency [1] | Potency [2] | Potency [3] | Potency [4] | outcome [5] | outcome [6] | outcome [7] | outcome [8] | outcome [9] | outcome [10] | outcome [11] | outcome [12] | outcome [13] | outcome [14] | outcome [15] | outcome [16] | Potency [17]

CCS(=O)(=O)C(C)(C)S(=O)(=O)CC
inactive: Potency [1] | Potency [2] | Potency [3] | Potency [4] | Potency [18] | outcome [5] | outcome [6] | outcome [7] | outcome [8] | outcome [9] | outcome [10] | outcome [12] | outcome [13] | outcome [14] | outcome [15] | outcome [19] | Potency [17]

CN/C(=N\[N+](=O)[O-])NCC1CCOC1 (stereo not drawn)
inactive: Potency [1] | Potency [2] | Potency [3] | Potency [4] | outcome [5] | outcome [6] | outcome [7] | outcome [9] | outcome [10] | outcome [11] | outcome [12] | outcome [13] | outcome [14] | outcome [15] | outcome [16] | outcome [19] | Potency [17]

CN(N=O)C(N)=O
inactive: Potency [1] | Potency [2] | Potency [3] | Potency [4] | outcome [5] | outcome [6] | outcome [7] | outcome [9] | outcome [10] | outcome [11] | outcome [12] | outcome [13] | outcome [14] | outcome [15] | outcome [16] | Potency [17]

CCCCP(CCCC)CCCC
inactive: Potency [1] | Potency [2] | Potency [3] | Potency [4] | outcome [5] | outcome [6] | outcome [7] | outcome [8] | outcome [9] | outcome [10] | outcome [11] | outcome [12] | outcome [13] | outcome [14] | outcome [15]

O=C(Oc1ccc(Br)cc1)N1CCN2CCC1CC2
inactive: Potency [1] | Potency [2] | Potency [3] | Potency [4] | outcome [5] | outcome [6] | outcome [7] | outcome [9] | outcome [10] | outcome [11] | outcome [12] | outcome [13] | outcome [14] | outcome [15] | outcome [16] | outcome [19] | Potency [17]

CC(C)(C)NCC(O)c1cc(Cl)c(N)c(Cl)c1 (stereo not drawn)
inactive: Potency [2] | Potency [3] | Potency [4] | outcome [5] | outcome [6] | outcome [7] | outcome [8] | outcome [9] | outcome [10] | outcome [11] | outcome [12] | outcome [13] | outcome [14] | outcome [15] | outcome [16]
active: Potency [1] 1.33 µM

Nc1ccccc1Cl
inactive: Potency [1] | Potency [2] | Potency [3] | Potency [4] | Potency [18] | outcome [5] | outcome [6] | outcome [7] | outcome [8] | outcome [9] | outcome [10] | outcome [12] | outcome [13] | outcome [14] | outcome [15] | outcome [16] | outcome [19] | Potency [17]

ClCC(Cl)Cl
inactive: Potency [1] | Potency [2] | Potency [3] | Potency [4] | Potency [18] | outcome [5] | outcome [6] | outcome [7] | outcome [8] | outcome [9] | outcome [10] | outcome [11] | outcome [12] | outcome [13] | outcome [15] | outcome [16]

O=NN1CCN(N=O)CC1
inactive: Potency [1] | Potency [2] | Potency [3] | Potency [4] | outcome [5] | outcome [6] | outcome [7] | outcome [8] | outcome [9] | outcome [10] | outcome [11] | outcome [12] | outcome [13] | outcome [14] | outcome [15] | outcome [16]

COc1ccc2c(c1OC)CN1CCc3cc4c(cc3C1C2)OCO4 (stereo not drawn)
inactive: Potency [1] | Potency [2] | Potency [3] | Potency [4] | fluorescence, relative to Rose Bengal [5] 0.552% [at 18.6 µM] | fluorescence, % of fluorescein control [6] -0.0763% [at 18.6 µM] | fluorescence, % of triamterene [7] -0.105% [at 18.6 µM] | fluorescence, % of fluorescent control [8] -0.125% [at 18.6 µM] | fluorescence, % of fluorescein [9] -0.0571% [at 18.6 µM] | fluorescence, % of fluorescent control [10] 0.288% [at 18.6 µM] | activity change [11] -0.0423% [at 18.6 µM] | fluorescence, % of fluorescent control [12] 0.155% [at 18.6 µM] | fluorescence, % of Rose Bengal [13] -0.268% [at 18.6 µM] | fluorescence, % of fluorescent control [14] -0.0388% [at 18.6 µM] | fluorescence, % of fluorescein control [15] 0.0175% [at 18.6 µM] | fluorescence, % of fluorescent control [16] 0.229% [at 18.6 µM] | Potency [17]

C=C(C)CN(CC)c1c([N+](=O)[O-])cc(C(F)(F)F)cc1[N+](=O)[O-]
active: Potency [18] 30.6 µM
inactive: Potency [1] | Potency [2] | Potency [3] | Potency [4] | outcome [5] | outcome [6] | outcome [7] | outcome [9] | outcome [10] | outcome [11] | outcome [12] | outcome [13] | outcome [14] | outcome [15] | Potency [17]

O=CNC(N1CCN(C(NC=O)C(Cl)(Cl)Cl)CC1)C(Cl)(Cl)Cl (stereo not drawn)
inactive: Potency [1] | Potency [2] | Potency [3] | Potency [4] | outcome [5] | outcome [6] | outcome [8] | outcome [9] | outcome [10] | outcome [11] | outcome [12] | outcome [13] | outcome [15] | outcome [16] | Potency [17]

COC(C)(C)C
inactive: Potency [1] | Potency [2] | Potency [3] | Potency [4] | Potency [18] | outcome [5] | outcome [6] | outcome [7] | outcome [8] | outcome [9] | outcome [10] | outcome [11] | outcome [12] | outcome [13] | outcome [14] | outcome [15] | outcome [16]

CC(Cl)(Cl)[N+](=O)[O-]
inactive: Potency [1] | Potency [2] | Potency [3] | Potency [4] | Potency [18] | outcome [5] | outcome [6] | outcome [7] | outcome [8] | outcome [9] | outcome [10] | outcome [11] | outcome [12] | outcome [13] | outcome [14] | outcome [15] | outcome [19] | Potency [17]
